Pf apPOL block = Pf-apPOL DNA polymerase inhibition; inhibition, % at 10 µM; AID 1794808; Recombinant Pf-apPOL, molecular beacon fluorescence, 1.5 h; hit rate 0.25% among 210,000
mHTT CaM bind = inhibitors of human mutant huntingtin-calmodulin interaction | P42858 | AlphaScreen His-mHTT/GST-CaM binding, luminescence | inhibition, % at 15 µM | hit rate 3.6% among 190,000
Of the large screens only hits and unclear results are named; the others gave an inactive call. Only some compounds are listed: those with a hit (about 3.6% of all), similar ones and a draw of the others. Cut-off read from the data, not from the text of the source: active = inhibition above about 50%; inactive = the rest.

CC(C)CC1C(=O)N(Cc2cn(CCC3OCCCO3)nn2)CCS(=O)(=O)N1Cc1ccc(-c2cccc(N(C)C)c2)cc1 (stereo not given)	mHTT CaM bind 69
Cc1cc(C)c(S(=O)(=O)NCCC2CCN(C(=O)c3ccccc3)CC2)cc1C	mHTT CaM bind 64
CCOc1ccc(C2=C(CN(C)C)C(c3ccc(F)cc3)c3ccccc3O2)cc1 (stereo not given)	mHTT CaM bind 91.0
Cc1ccc(C(=O)N2CCCC(COc3ccc(C(=O)N4CCOCC4)cc3)C2)c(C)c1 (stereo not given)	none
COc1cc(OC)c(NC(=O)N2CCc3cn(C)c4cccc(c34)C2)cc1Cl	none
Cn1cc(C(=O)NCCc2c[nH]c3ccccc23)c2[nH]c(=O)n(Cc3ccccc3)c(=O)c21	mHTT CaM bind 56
CC1CCC2(CC1)OCC(C(=O)NC1CC1)N2C(=O)c1ccc(Cl)c(Cl)c1 (stereo not given)	none
COc1cc(/C=C2\C(=O)ON=C2C)ccc1OCc1cccc(F)c1	mHTT CaM bind 100
CN1CCN(C2=NC(=O)/C(=C/c3ccc(Br)cc3)S2)CC1	none
C=CCNC(=O)C(=O)N1CCN(c2ccc(OC)cc2)CC1	none
Cc1c(-c2ccccc2)c(=O)oc2cc(OC(=O)C(C)C)ccc12	none
Cc1cc(C)nc(SCC(=O)c2ccc(C(C)C)cc2)n1	none
Brc1ccc2[nH]c3nc4ccccc4nc3c2c1	none
COc1ccc(Cl)cc1NC(=O)CSc1nc(=O)n2cccc(C)c2n1	none
CSc1nnc2c(n1)OC1(Nc3ccccc3-2)C(=O)Nc2ccc([N+](=O)[O-])cc21 (stereo not given)	none
CC(C)(C)NC(=O)NC(=O)c1c(F)cccc1Cl	none (no result: mHTT CaM bind)
CSc1ccccc1-c1nnc(NC(=O)CCOc2ccccc2)o1	none
O=C(Cc1ccc(F)cc1)Nc1cccnc1	none
Cn1c(Cl)cnc1C1CC(=O)c2cc(Cl)ccc2O1 (stereo not given)	none
COc1ccccc1-n1nc(C(=O)N2CCC(C)CC2)c2ccccc2c1=O	none
CCOc1cc(C=O)cc(Br)c1OCc1cccc(C(=O)O)c1	none
Cc1cc(OCC(=O)Nc2ccccc2F)ccc1C(C)C	none
CCOC(=O)N1CCN(C(=O)CCc2csc(NC(=O)c3ccc(F)cc3)n2)CC1	none
CCn1ccc2oc(C)c(C(=O)N3CCN(c4cccc(C)c4C)CC3)c2c1=O	mHTT CaM bind 66
COc1ccccc1NC(=O)Cn1cc(-c2ccccc2)oc1=O	none
CC(C)c1ccc(S(=O)(=O)N=C2C=CC(=O)C=C2)cc1	mHTT CaM bind 86
Cc1onc(-c2c(Cl)cccc2Cl)c1NC(=O)NN(C)c1cccc(F)c1C#N	none (no result: mHTT CaM bind)
CC1=NN(c2cccc(Cl)c2)C(=O)/C1=C/c1ccc(Cl)c([N+](=O)[O-])c1	mHTT CaM bind 76.0
O=C(NCc1ccco1)c1cc2nc(-c3ccco3)cc(C(F)(F)F)n2n1	none
COc1ccc(-c2ccc3nc(C(=O)NCc4cccnc4)cn3c2)cc1	mHTT CaM bind 59
Cc1ccc(Nc2nc(-c3ccc([N+](=O)[O-])cc3)cs2)cc1C	mHTT CaM bind 75
CC1CCCC(C)N1C(=C(Cl)Cl)C(=C1SCCS1)[N+](=O)[O-] (stereo not given)	mHTT CaM bind 72.0
CN1CCCc2cc(C(CNC(=O)C(=O)Nc3ccc4c(c3)OCCO4)N(C)C)ccc21 (stereo not given)	none
O=C1CCCC2=C1C(c1ccc(Br)cc1)n1nc(-c3ccco3)nc1N2 (stereo not given)	mHTT CaM bind 84
S=C(Nc1ccc2[nH]ccc2c1)Nc1ccccc1N1CCOCC1	none (no result: mHTT CaM bind)
Cc1ccc(NS(=O)(=O)c2ccc3[nH]c4c(c3c2)CCCCC4)nc1	mHTT CaM bind 60.4
CCC(=O)Nc1ccc(NC(=O)COc2cccc(C)c2)cc1	none
CC(=O)NC1C(O)OC(CO)C(O)C1O (stereo not given)	none (no result: mHTT CaM bind)
CCOc1ccc(N2CC(c3nnc(NC(=O)c4ccccc4)o3)CC2=O)cc1 (stereo not given)	mHTT CaM bind 82
CCN1CCN(c2cc(-c3nc(-c4ccccc4)no3)c3ccccc3n2)CC1	mHTT CaM bind 66
O=C1C2C3c4ccccc4C(c4ccccc43)C2C(=O)N1CCc1c[nH]c2ccccc12 (stereo not given)	mHTT CaM bind 100
O=C(Nc1cc(Cl)cc(Cl)c1)c1ccc(F)c(S(=O)(=O)NCCc2ccccc2)c1	none
CC12CCC3c4ccc(O)cc4CCC3C1CC(=Cc1ccc(Cl)cc1)C2O (stereo not given)	mHTT CaM bind 100
COc1ccc(-c2cc3ccc4c(c3oc2=O)CN(C2CCS(=O)(=O)C2)CO4)cc1 (stereo not given)	none
CC1CC(C)CN(S(=O)(=O)N2CCCC(C(=O)NCCN3CCCC3)C2)C1 (stereo not given)	none
CC(C)C(=O)N1CC(C(=O)N2CCN(C)CC2)C(c2cccc(C(F)(F)F)c2)C1 (stereo not given)	none
Cn1cc(C(c2ccc(Br)o2)c2cn(C)c3ccccc23)c2ccccc21	none
O=C(NCC(=O)N1CCCc2ccccc21)c1ccoc1	none
Cc1nnc2sc(SCC(=O)Nc3cccc(C(F)(F)F)c3)nn2c1=O	mHTT CaM bind 99.0
CCOc1ccc(NC(=O)c2c(NCc3ccccn3)sc3c2CCC3)cc1	mHTT CaM bind 59
CCNc1cc(N2CCC(CCC(=O)Nc3cc(C)ccc3OC)CC2)ncn1	mHTT CaM bind 55
O=C(NCCn1ccc2ccccc21)c1c(F)cccc1F	none
CCc1c(C)sc(NC(=O)c2ccccc2F)c1C#N	none
CCCCOc1ccc2c(c1)C(=O)c1cc(OCCCC)ccc1-2	none
C=CCN1C(=O)C(O)(CC(=O)c2ccc3c(c2)CCCC3)c2ccccc21 (stereo not given)	mHTT CaM bind 56.9
c1ccc(-c2n[nH]c(C3CCCN3Cc3ccco3)n2)cc1 (stereo not given)	none
CCC1=NN(C(=O)COc2ccccc2C)C(O)(C(F)(F)F)C1 (stereo not given)	none
CN(C)CCNC(=O)c1cc2c(n1C)CCN(Cc1ccccc1)C2	none
CCOc1ncccc1C(=O)Nc1ccc(Cl)cc1	none
Cc1ccc(S(=O)(=O)N2CCC(=O)N([C@H](COCc3cccc(C(F)(F)F)c3)Cc3ccccc3)CC2)cc1	none
COC(=O)C(C)NC(=O)N1CCC2(CC1)Nc1cc(F)ccc1-n1cccc12 (stereo not given)	none
CC(C)C(=O)N1CCN(c2nnc3ccc(Cl)cn23)CC1	none
CCCNC(=O)c1cnc2c(c(C)nn2C)c1Nc1ccc(C)cc1	none
O=C(Nc1ccc([N+](=O)[O-])cc1O)C1C2CC/C=C\CCC21 (stereo not given)	Pf apPOL block 93
O=C(c1ccco1)N1CCN(S(=O)(=O)CCCOc2ccc3c(c2)OCO3)CC1	none
O=C(CN1C(=O)C(c2ccccc2)=NC12CCCCC2)Nc1cccc(Cl)c1	mHTT CaM bind 89
CCOC(=O)N1CCC2(CC1)N=C(c1ccccc1O)CC(c1cc(Cl)ccc1O)N2 (stereo not given)	none
O=C(O)C1=CC(=C(c2ccc(O)c(C(=O)O)c2)c2ccc(O)c(C(=O)O)c2)C=CC1=O	Pf apPOL block 92 (no result: mHTT CaM bind)
Cc1ccc(CN2CCc3ccccc3C2)o1	none
CC(C)(C)c1ccc(C2C3=C(CCCC3=O)NC3=C2C(=O)c2ccccc23)cc1 (stereo not given)	mHTT CaM bind 63
CCOc1ccc(Nc2nc(-c3ccc(C)c(C)c3)cs2)cc1	none
Cc1ccc(CNC(=O)N2CCCC(C)(C(=O)NCc3ccc(F)cc3)C2)cc1 (stereo not given)	none
CC(C)(C)n1nc2c(c1NC(=O)c1ccco1)CSC2	mHTT CaM bind 71
CCOc1ccc(N2CC(C(=O)Nc3cc(C)cc(C)c3)CC2=O)cc1 (stereo not given)	none
CCC(C(=O)Nc1cc(OC)c(Cl)cc1OC)c1ccccc1 (stereo not given)	none
CCOc1ccc(NS(=O)(=O)c2ccc3[nH]c4c(c3c2)CCCCC4)cc1	mHTT CaM bind 94
CC(C)N1CCC2(CC1)N=C(c1cc(Cl)ccc1O)CC(c1ccccc1O)N2 (stereo not given)	none
C=CCN(c1ccccc1)S(=O)(=O)c1ccc2[nH]cc(C(=O)NCCOC)c(=O)c2c1	mHTT CaM bind 50
CCCn1c(C2CCN(C(=O)c3cccs3)C2)nc2cccnc21 (stereo not given)	none
CCOC(=O)C1CCN(S(=O)(=O)c2ccc3[nH]c4c(c3c2)CCCCC4)CC1	mHTT CaM bind 71.3
Oc1cccc(Nc2nc(-c3ccccn3)cs2)c1	mHTT CaM bind 99
